A short description of experiment [1]: A CellTox Green Cytotoxicity Assay to monitor cytotoxicity in HepG2 cells - 0 hour (AID 1224882). Note: nearly all actives have a fitted effect of over 35% in size. Summed up:
(§1)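 Real-time, homogeneous cytotoxicity readout: dead-cell DNA staining by CellTox Green in HepG2 monolayers, fluorescence measured at timed intervals up to 40 h of continuous compound exposure.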

Experiment [2] can be described thus: A CellTox Green Cytotoxicity Assay to monitor cytotoxicity in HepG2 cells - 32 hour (AID 1224883). Note: nearly all actives have a fitted effect of over 50% in size. Summed up: as §1
A short description of experiment [3]: A CellTox Green Cytotoxicity Assay to monitor cytotoxicity in HEK293 cells - 8 hour (AID 1224884). Note: nearly all actives have a fitted effect of over 35% in size. The gist of the method:
(§2)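 Cytotoxicity was tracked continuously in HEK293 cells by a DNA-binding dye excluded from viable cells. Compounds were transferred in DMSO 5 h after seeding; fluorescence was recorded at intervals up to 40 h.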

Experiment [4] is described as follows: qHTS RealTime-Glo MT Cell Viability Assay in HepG2 cells - 16 hour (AID 1224885). Note: nearly all actives have a fitted effect of over 50% in size. The gist of the method: (§3)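 Cells + NanoLuc/prosubstrate dispensed (600 cells/well) → 5 h at 37 C/5% CO2 → compounds in DMSO transferred → 40 h incubation at 37 C, luminescence read at 0, 8, 16, 24, 32, 40 h.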
(qHTS replaces the single test concentration by a dilution series.)

The nature of experiment [5]: qHTS RealTime-Glo MT Cell Viability Assay in HEK293 cells - 24 hour (AID 1224886). Note: top concentration of the series differs between compounds; nearly all actives have a fitted effect of over 50% in size. Summed up:
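Tox21 10K qHTS, HEK293, 600 cells/well, RealTime-Glo reagent co-dispensed with cells; 5 h preincubation, compound by pintool, 37 C, luminescence at 0–40 h.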

A short description of experiment [6]: qHTS RealTime-Glo MT Cell Viability Assay in HEK293 cells - 8 hour (AID 1224887). Note: top concentration of the series differs between compounds; nearly all actives have a fitted effect of over 50% in size. The gist of the method:
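Nonlytic bioluminescent viability monitoring. HEK293 at 600 cells/well with reagent; 5 h settle; compound transfer by pintool; plates held at 37 C and read at set time points.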

Experiment [7] can be described thus: A CellTox Green Cytotoxicity Assay to monitor cytotoxicity in HEK293 cells - 16 hour (AID 1224888). Note: nearly all actives have a fitted effect of over 35% in size. Summed up: as §2
Experiment [8] can be described thus: qHTS RealTime-Glo MT Cell Viability Assay in HepG2 cells - 0 hour (AID 1224889). Note: nearly all actives have a fitted effect of over 50% in size. Summed up: as §3
Experiment [9] can be described thus: qHTS assay to identify small molecule antagonists of the androgen receptor (AR) signaling pathway using the MDA cell line in the presence of 0.5 nM R1881 - cell viability counter screen (AID 1259242). Note: nearly all actives have a fitted effect of over 45% in size. Summed up: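 Cytotoxicity toward MDA-kb2 cells is measured by CellTiter-Fluor live-cell protease fluorescence after 16 hr compound exposure at 37C in the presence of 0.5 nM R1881 stimulator.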

The target of experiment [10] is Androgen receptor (Homo sapiens) (UniProt P10275). The experiment can be described thus: qHTS assay to identify small molecule antagonists of the androgen receptor (AR) signaling pathway using the MDA cell line in the presence of 0.5 nM R1881 (AID 1259243). Note: nearly all actives have a fitted effect of over 50% in size. Summed up: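 Steps: seed MDA-kb2 cells, incubate 5 hr at 37C; pin-transfer compounds in DMSO; add R1881 to 0.5 nM final; incubate 16 hr; add ONE-Glo, wait 30 min at room temperature; read luminescence.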

Experiment [11] has as its target Estrogen receptor (Homo sapiens) (UniProt P03372). The experiment in a line: qHTS assay to identify small molecule antagonists of the estrogen receptor alpha (ER-alpha) signaling pathway using the BG1 cell line in the presence of 0.1 nM 17-beta-estradiol (AID 1259244). Note: nearly all actives have a fitted effect of over 50% in size. Summed up:
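After 5 days in hormone-depleted medium (charcoal-stripped serum, no phenol red), VM7Luc4E2 cells were seeded, incubated 24 h, then co-treated with compound and 0.1 nM (final) estradiol for 22 h before luminescence detection.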

Experiment [12] is described as follows: qHTS assay to identify small molecule HDAC inhibitors (AID 1259364). Note: top concentration of the series differs between compounds; nearly all actives have a fitted effect of over 45% in size. The gist of the method: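 Homogeneous cell-based luminescent assay of endogenous class I/II HDAC activity; HCT-116 cells, 2 h compound exposure, 30 min HDAC-Glo development at RT.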
The nature of experiment [13]: qHTS assay to identify small molecule HDAC inhibitors - cell viability counter screen (AID 1259365). Summed up: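 Measured quantity is CellTiter-Glo luminescence from wild-type HCT-116 cells after compound incubation of 2hr at 37C, 5% CO2; reagent developed 30min at room temperature.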
A short description of experiment [14]: qHTS assay to identify small molecule agonists of the sonic hedgehog signaling (Shh) pathway - cell viability counter screen (AID 1259366). Note: nearly all actives have a fitted effect of over 50% in size. The gist of the method:
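In quantitative high-throughput format, 3T3 Gli1-Luc cells were exposed to compounds for 24hr and multiplexed for viability using CellTiter-Fluor, incubated 1hr at 37C before the fluorescence read.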

Experiment [15] is described as follows: qHTS assay to identify small molecule agonists of the sonic hedgehog signaling (Shh) pathway (AID 1259368; calls by dose curve;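 note: NIH/3T3-derived 3T3Gli1-Luc cells carrying a stable Gli1-driven firefly luciferase reporter; series mostly up to about 92 µM; nearly all actives have a fitted effect of over 15% in size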). Summed up:
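Steps: seed 3T3 Gli1-Luc cells, incubate 4 hr at 37 C, pin-transfer compounds in DMSO alongside a positive control, incubate 24 hr, add luciferase detection reagent, wait 30 min at room temperature, read luminescence.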

The nature of experiment [16]: qHTS assay to identify small molecule antagonists of the sonic hedgehog signaling (Shh) pathway (AID 1259369; calls by dose curve; note: nearly all actives have a fitted effect of over 45% in size; note: potency is the fitted concentration of half-maximal effect). Summed up: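 Inhibition of Shh signalling is measured as reduced Gli1-response-element firefly luciferase output in an NIH/3T3-derived stable reporter clone stimulated with conditioned medium for 24hr.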
Experiment [17] is described as follows: A CellTox Green Cytotoxicity Assay to monitor cytotoxicity in HepG2 cells - 8 hour (AID 1224890). Note: nearly all actives have a fitted effect of over 45% in size. Summed up: as §1
Experiment [18] can be described thus: qHTS assay to identify small molecule antagonists of the sonic hedgehog signaling (Shh) pathway - cell viability counter screen (AID 1259367). Note: nearly all actives have a fitted effect of over 55% in size. The gist of the method:
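After a 4 hr settling period, 3T3 Gli1-Luc cells were treated with DMSO-dissolved chemicals and conditioned medium, kept 24 hr at 37C in 5% CO2, and assayed for viability by CellTiter-Fluor fluorescence following 1 hr reagent incubation.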

Experiment [19] can be described thus: qHTS assay to identify small molecule antagonists of the estrogen receptor alpha (ER-alpha) signaling pathway using the BG1 cell line in the presence of 0.1 nM 17-beta-estradiol - cell viability counter screen (AID 1259241). Note: nearly all actives have a fitted effect of over 40% in size. Summed up:
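In this screen, hormone-deprived VM7Luc4E2 cells were seeded at 4,000 per well, dosed with compound and 0.1 nM estradiol final, and incubated 22 hr at 37C and 5% CO2; fluorogenic live-cell protease signal reported viability.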

Molecules are shown by their SMILES. Values without a mark were called inactive. Results filed as inconclusive are left out. The source made the active and inactive calls. Unless noted, calls come from the whole dose curve; as a rule, active = well fitted curve in the direction sought with a large enough effect in the repeat runs; inconclusive = weak or mixed curves; inactive = no such curve, though single readings can be large; an effect the other way counts as inactive or inconclusive.

Chain of Androgen receptor (Homo sapiens) (P10275 whole entry, looked up): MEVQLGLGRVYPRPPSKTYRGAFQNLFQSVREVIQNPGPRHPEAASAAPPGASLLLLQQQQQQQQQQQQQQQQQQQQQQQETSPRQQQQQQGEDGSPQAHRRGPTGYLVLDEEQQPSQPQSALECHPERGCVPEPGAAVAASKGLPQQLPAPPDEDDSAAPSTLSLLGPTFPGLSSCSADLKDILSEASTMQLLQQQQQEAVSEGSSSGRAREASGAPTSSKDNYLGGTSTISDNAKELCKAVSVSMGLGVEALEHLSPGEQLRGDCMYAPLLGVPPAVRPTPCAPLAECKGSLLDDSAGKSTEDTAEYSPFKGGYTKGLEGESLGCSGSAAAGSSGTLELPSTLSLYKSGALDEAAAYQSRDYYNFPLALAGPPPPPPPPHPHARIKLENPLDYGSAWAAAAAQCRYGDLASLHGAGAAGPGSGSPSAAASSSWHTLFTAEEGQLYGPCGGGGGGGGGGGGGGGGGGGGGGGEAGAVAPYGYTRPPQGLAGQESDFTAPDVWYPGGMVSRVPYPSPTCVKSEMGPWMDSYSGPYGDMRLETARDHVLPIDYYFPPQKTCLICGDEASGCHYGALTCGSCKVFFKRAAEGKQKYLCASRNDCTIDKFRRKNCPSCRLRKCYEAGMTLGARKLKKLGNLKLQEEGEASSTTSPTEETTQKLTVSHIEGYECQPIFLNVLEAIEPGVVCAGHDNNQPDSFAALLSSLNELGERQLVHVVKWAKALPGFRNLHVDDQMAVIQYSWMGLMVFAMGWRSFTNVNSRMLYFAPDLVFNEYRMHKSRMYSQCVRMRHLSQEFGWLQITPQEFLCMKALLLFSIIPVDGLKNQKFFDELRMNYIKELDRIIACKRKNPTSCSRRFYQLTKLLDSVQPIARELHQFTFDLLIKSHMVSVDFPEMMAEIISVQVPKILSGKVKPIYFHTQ
Chain of Estrogen receptor (Homo sapiens) (P03372 whole entry, looked up): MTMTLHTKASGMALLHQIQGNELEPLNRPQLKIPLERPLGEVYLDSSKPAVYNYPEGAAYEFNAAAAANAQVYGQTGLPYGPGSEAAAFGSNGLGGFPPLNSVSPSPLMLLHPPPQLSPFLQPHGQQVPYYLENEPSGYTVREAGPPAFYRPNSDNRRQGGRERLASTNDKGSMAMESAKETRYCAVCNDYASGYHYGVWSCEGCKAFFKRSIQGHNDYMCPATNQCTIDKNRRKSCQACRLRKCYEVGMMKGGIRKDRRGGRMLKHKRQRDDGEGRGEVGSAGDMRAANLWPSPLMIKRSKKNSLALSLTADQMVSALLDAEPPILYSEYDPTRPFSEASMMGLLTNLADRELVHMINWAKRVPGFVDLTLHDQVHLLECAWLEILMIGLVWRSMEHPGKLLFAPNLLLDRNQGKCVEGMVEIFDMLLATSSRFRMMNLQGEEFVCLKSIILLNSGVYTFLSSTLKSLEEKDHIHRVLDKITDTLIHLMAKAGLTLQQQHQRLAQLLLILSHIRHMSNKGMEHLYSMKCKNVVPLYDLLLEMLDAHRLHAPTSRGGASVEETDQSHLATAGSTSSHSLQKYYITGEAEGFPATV

In the case of `c1cc[nH]c1`, the Potency result in experiment [1], in experiment [2], in experiment [3], in experiment [4], in [5] and in experiment [6] was “inactive” in each case. Moreover, the Potency entry in [7], in experiment [8], in [9], in [10], in experiment [11] and in [12] was “inactive” in each case. For the same compound, the Potency result in [13], in experiment [14], in experiment [15] and in experiment [16] was “inactive” in each case.

As to `CCN(CC)c1cccc(C)c1`, the Potency entry in experiment [1], in [2], in [3], in experiment [4], in experiment [5] and in [6] was “inactive” throughout. Besides, the Potency entry in experiment [7], in [8], in experiment [9], in [11], in [12] and in [13] was “inactive” in each case. The Potency result in [14], in experiment [15] and in experiment [16] was “inactive” in each case.

Take `CCNc1nc(NC(C)CC)nc(OC)n1` (stereo unspecified): the Potency entry in experiment [1], in experiment [2], in experiment [3], in experiment [4], in experiment [5] and in experiment [6] was “inactive” each time. Further, the Potency entry in [7], in experiment [8], in experiment [17], in experiment [9], in [13] and in experiment [14] was “inactive” throughout. The Potency result in experiment [18] and in experiment [15] was “inactive” throughout. In addition, in experiment [16], the Potency is 30.6 µM (active).

Regarding `CCOC(=O)CC(C)O` (stereo unspecified), the Potency result in [1], in experiment [2], in experiment [3], in experiment [4], in experiment [5] and in [6] was “inactive” in each case. Besides, the Potency result in experiment [7], in experiment [8], in [19], in experiment [10], in experiment [12] and in [13] was “inactive” each time. Also, the Potency entry in experiment [14], in experiment [18] and in experiment [15] was “inactive” each time.

As for `CCC1(c2cnc[nH]2)Cc2ccccc2C1`, the Potency result in experiment [1], in experiment [2], in experiment [3], in experiment [4], in experiment [5] and in [6] was “inactive” throughout. Also, the Potency result in [7], in experiment [8], in [17], in experiment [12], in experiment [13] and in experiment [14] was “inactive” in each case. Also, the Potency entry in experiment [15] is “inactive”.

With `C(=C/c1ccccc1)/c1ccccc1`, the Potency result in [1], in experiment [2], in experiment [3], in experiment [4], in [5] and in [6] was “inactive” each time. The Potency entry in experiment [7], in experiment [8], in [17], in experiment [9], in experiment [11] and in experiment [12] was “inactive” throughout. Further, the Potency result in experiment [13], in [14] and in experiment [15] was “inactive” each time.

As to `CCCCCCCC/C=C/CCCOC(C)=O`, the Potency entry in [1], in experiment [2], in experiment [3], in experiment [4], in experiment [5] and in [6] was “inactive” in each case. In addition, the Potency entry in [7], in [8], in experiment [19], in [9], in experiment [11] and in experiment [12] was “inactive” throughout. Further, the Potency result in experiment [13], in experiment [14] and in [15] was “inactive” throughout. Besides, the Potency in experiment [16] is 48.6 µM (active).

Take `NC(=O)c1ccccc1N`: the Potency result in experiment [1], in experiment [2], in experiment [3], in [4], in experiment [5] and in [6] was “inactive” each time. Moreover, the Potency entry in [7], in experiment [8], in experiment [17], in experiment [9], in [10] and in experiment [11] was “inactive” each time. For the same compound, the Potency entry in [12], in [13], in experiment [18] and in [15] was “inactive” in each case.

Values taken from PubChem BioAssay (Tox21).
